Measured values as given in PubChem BioAssay (NCATS).
“And” between values parts separate entries of the source, which are not always exact repeats. Identical values can stand only once. Results filed as inconclusive are left out. The source made the active and inactive calls. The call rests on the fitted dose curve; in most records, active means well fitted curve in the direction sought with a large enough effect; inconclusive means small, poorly fitted or top-dose-only effect, or another doubt; inactive means no such curve, though single readings can be large; an effect the other way counts as inactive or inconclusive.

Legend:
[1] = target: Cytochrome P450 3A7 (Homo sapiens) (UniProt P24462); assay: Cytochrome P450 family 3 subfamily A member 7 (CYP3A7) small molecule antagonists: luciferase biochemical qHTS assay (AID 1963596); further: on the % scale 0 is the no-effect control and ±100 the full control effect; nearly all actives have a fitted effect of over 40% in size
Method in brief: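 P450-Glo luminescent assay: CYP3A7 enzyme converts a proluciferin substrate to luciferin, detected by luciferase reagent; light proportional to activity. Compounds in DMSO preincubated 10 min with enzyme-substrate mix at room temperature, then NADPH regeneration added for 1 h.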

[2] = Viability qHTS for spleen associated tyrosine kinase inhibitor (SYKi) naive MV4-11 cells (AID 1963823); further: nearly all actives have a fitted effect of over 40% in size; further: potency means the concentration at half of the fitted maximal effect
Method in brief: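 Luminescence from CellTiter-Glo, developed 10 min at room temperature, gave viability of MV4-11 cells never exposed to SYK inhibitor. Cells (500/well) had been incubated with compounds for 72 hr under standard culture conditions.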

[3] = Viability qHTS for spleen associated tyrosine kinase inhibitor (SYKi) drug resistant MV4-11 cells (AID 1963824); further: nearly all actives have a fitted effect of over 35% in size; further: potency means the concentration at half of the fitted maximal effect
Method in brief: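 SYK-inhibitor-resistant MV4-11 AML cells were seeded at 500 per well onto compound and cultured 72 hours (37 °C, 5% CO2). CellTiter-Glo was then added, and after 10 min at room temperature, luminescence gave viability.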

[4] = Quantitative highthroughput screen to assess conditional lethalithy of NOMO1 cells grown in RPMI1640 with untreated serum (RPMI+s) (AID 1963876); further: nearly all actives have a fitted effect of over 35% in size; further: potency means the concentration at half of the fitted maximal effect;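 on Viability: 100% = DMSO wells and 0% = empty wells without cells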
Method in brief: (§1)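 Each medium arm—HPLM with 10% dialyzed FBS, or RPMI1640 with 5 mM glucose and 10% untreated or dialyzed FBS—was screened against an 11-point, 3-fold compound titration for 48 h at 37 °C, with CellTiter-Glo luminescence as endpoint.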

[5] = Quantitative highthroughput screen to assess conditional lethalithy of NOMO1 cells grown in RPMI1640 with dialyzed fetal bovine serum (RPMI+ds) (AID 1963877); further: nearly all actives have a fitted effect of over 30% in size; further: potency means the concentration at half of the fitted maximal effect;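 on Viability: series mostly up to about 46 µM; 100% = DMSO control wells and 0% = empty wells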
Method in brief: as §1

[6] = Quantitative highthroughput screen to assess conditional lethalithy of NOMO1 cells grown in Human Plasma-Like Medium with dialyzed fetal bovine serum (HPLM+ds) (AID 1963878); further: nearly all actives have a fitted effect of over 35% in size; further: potency means the concentration at half of the fitted maximal effect;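 on Viability: 100% = DMSO wells and 0% = empty wells on each plate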
Method in brief: as §1

[7] = Quantitative highthroughput screen to assess conditional lethalithy of P12 Ichikawa cells grown in Human Plasma-Like Medium with dialyzed fetal bovine serum (HPLM+ds) (AID 1963879); conditions: Potency: viability; further: nearly all actives have a fitted effect of over 35% in size; further: potency means the concentration at half of the fitted maximal effect; on Viability: series mostly up to about 46 µM
Method in brief: as §1

[8] = Quantitative highthroughput screen to assess conditional lethalithy of P12 Ichikawa cells grown in RPMI1640 with dialyzed fetal bovine serum (RPMI+ds) (AID 1963880); conditions: Potency: P12-Ichikawa viability; further: nearly all actives have a fitted effect of over 35% in size; further: potency means the concentration at half of the fitted maximal effect;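 on Viability: 100% = DMSO wells and 0% = empty wells on each plate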
Method in brief: as §1

[9] = Quantitative highthroughput screen to assess conditional lethalithy of P12 Ichikawa cells grown in RPMI1640 with untreated serum (RPMI+s) (AID 1963881); conditions: Potency: viability; further: nearly all actives have a fitted effect of over 35% in size; further: potency means the concentration at half of the fitted maximal effect;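 on Viability: series mostly up to about 46 µM; 100% = DMSO wells and 0% = empty wells without cells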
Method in brief: as §1

[10] = Quantitative highthroughput screen to assess conditional lethalithy of SEM cells grown in Human Plasma-Like Medium with dialyzed fetal bovine serum (HPLM+ds) (AID 1963882); further: nearly all actives have a fitted effect of over 35% in size; further: potency means the concentration at half of the fitted maximal effect; on Viability: series mostly up to about 46 µM
Method in brief: as §1

[11] = Quantitative highthroughput screen to assess conditional lethalithy of SEM cells grown in RPMI1640 with unreated serum (RPMI+s) (AID 1963883); further: nearly all actives have a fitted effect of over 35% in size; further: potency means the concentration at half of the fitted maximal effect;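 on Viability: 100% = DMSO wells and 0% = empty wells without cells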
Method in brief: as §1

[12] = Quantitative highthroughput screen to assess conditional lethalithy of SEM cells grown in RPMI1640 with dialyzed fetal bovine serum (RPMI+ds) (AID 1963884); further: nearly all actives have a fitted effect of over 35% in size; further: potency means the concentration at half of the fitted maximal effect;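 on Viability: series mostly up to about 46 µM; 100% = DMSO control wells and 0% = empty wells without cells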
Method in brief: as §1

[13] = Cellular viability qHTS for adrenocortical cancer (ACC) cell line SW-13 (AID 1963989); conditions: SW-13 ACC cells viability, CellTiter-Glo, 48 h; activity (max response): hits give low values;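 further: cells grown in serum-free medium with ITS supplement; on the % scale 0 is the no-effect control and ±100 the full control effect; nearly all actives have a fitted effect of over 65% in size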
Method in brief: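 Luminescent ATP read-out (CellTiter-Glo, 20 min at room temperature) measured metabolically competent SW-13 cells after 48 h compound treatment. Final concentrations spanned up to 46 uM; bortezomib served as positive control.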

[14] = Cellular viability qHTS for adrenocortical cancer (ACC) cell line NCI-H295R (AID 1963990);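 further: 0% = DMSO only wells and -100% = full killing with cytotoxic reference compound; nearly all actives have a fitted effect of over 60% in size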
Method in brief: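 IC50 and maximal efficacy derive from four-parameter logistic modelling of titration curves, with reads scaled between DMSO-only wells (0%) and doxorubicin hydrochloride (100% inhibition). Compounds spanned up to 46 uM over 48 h.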

Cytochrome P450 3A7 (Homo sapiens), sequence (P24462 whole entry, looked up): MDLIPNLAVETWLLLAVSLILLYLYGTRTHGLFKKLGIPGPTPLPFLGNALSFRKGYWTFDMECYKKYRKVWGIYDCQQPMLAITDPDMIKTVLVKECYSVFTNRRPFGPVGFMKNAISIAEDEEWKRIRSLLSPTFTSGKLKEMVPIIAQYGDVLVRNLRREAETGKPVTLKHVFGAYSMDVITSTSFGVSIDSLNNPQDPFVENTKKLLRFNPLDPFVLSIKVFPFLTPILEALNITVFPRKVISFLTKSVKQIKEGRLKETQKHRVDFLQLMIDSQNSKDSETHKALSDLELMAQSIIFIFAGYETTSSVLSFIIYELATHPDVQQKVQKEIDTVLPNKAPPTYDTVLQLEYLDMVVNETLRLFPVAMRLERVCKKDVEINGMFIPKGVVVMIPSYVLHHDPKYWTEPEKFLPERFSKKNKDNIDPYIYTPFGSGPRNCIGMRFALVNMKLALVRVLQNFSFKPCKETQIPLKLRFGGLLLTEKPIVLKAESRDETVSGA

CN(C)S(=O)(=O)c1ccc(NC(=S)N2CCC(C(O)(c3ccccc3)c3ccccc3)CC2)cc1
inactive: Potency [1]
active: Potency [2] 16.4 µM | Potency [3] 18.4 µM

COc1cc(N2CCOCC2)ccc1Nc1ncc(Cl)c(Nc2ccccc2NS(C)(=O)=O)n1
active: Potency [2] 0.103 µM | Potency [3] 0.206 µM
inactive: Potency [1]

NC(=O)c1cnccn1
inactive: Potency [1] | Potency [2] | Potency [3] | Potency [4] | Potency [5] | Potency [6] | Potency [7] | Potency [8] | Potency [9] | Potency [10] | Potency [11] | Potency [12] | activity (max response) [13] 14.3% and 8.02% | Potency [14]

O=c1[nH]c(-c2ccc(C(F)(F)F)cc2)nc2c1CSCC2
active: Potency [2] 2.35 µM
inactive: Potency [1] | Potency [3] | Potency [4] | Potency [5] | Potency [6] | Potency [7] | Potency [8] | Potency [9] | Potency [10] | Potency [11] | Potency [12] | activity (max response) [13] -10.8% | Potency [14]

CCC(C)(C)C1CCc2c(sc(NC(=O)c3ccc(Br)cc3)c2C#N)C1 (stereo not given)
inactive: Potency [1] | Potency [2] | Potency [3]

O=C(Cn1c2ccccc2c2nc3n(c(=O)c21)CCS3)N1CCCC1
inactive: Potency [1] | Potency [2] | Potency [3]

O=C(Nc1nnc(-c2ccc3c(c2)OCCO3)o1)C1CCCCC1
inactive: Potency [1] | Potency [2] | Potency [3]

N[C@@H](CC(=O)N1CCn2c(nnc2C(F)(F)F)C1)Cc1[nH]nc2c(F)c(F)ccc12
inactive: Potency [1] | Potency [2] | Potency [3]

COC(=O)c1ccc(N2CCN(C)CC2)c(NC(=O)c2cccc(OC)c2)c1
inactive: Potency [1] | Potency [2] | Potency [3]

O=C(NC1CCN(CC(F)(F)F)CC1)c1ccc(-c2cccc(F)c2)nc1
inactive: Potency [1] | Potency [2] | Potency [3]

COc1ccc(-c2cnc(-c3cccc4c3-c3ccccc3C4=O)o2)cc1
active: Potency [2] 0.0893 µM | Potency [3] 0.0709 µM
inactive: Potency [1]

Nc1ccc(S(N)(=O)=O)cc1
inactive: Potency [1] | Potency [2] | Potency [3] | Potency [4] | Potency [5] | Potency [6] | Potency [7] | Potency [8] | Potency [9] | Potency [10] | Potency [11] | Potency [12] | activity (max response) [13] 16.5% and -23.7% | Potency [14]

CC(C)(Sc1cc(C(C)(C)C)c(O)c(C(C)(C)C)c1)Sc1cc(C(C)(C)C)c(O)c(C(C)(C)C)c1
inactive: Potency [1] | Potency [2] | Potency [3] | Potency [4] | Potency [5] | Potency [6] | Potency [7] | Potency [8] | Potency [9] | Potency [10] | Potency [11] | Potency [12] | activity (max response) [13] 7.94% and -9.47% | Potency [14]

C1N2CN3CN1CN(C2)C3
inactive: Potency [1] | Potency [2] | Potency [3]

CN(c1ccc(NC(=O)Nc2ccccc2)cc1)S(=O)(=O)c1cnn(-c2ccc(F)cc2)c1
active: Potency [2] 16.4 µM | Potency [3] 23.1 µM
inactive: Potency [1]

CC(NC(=O)C(O)C(C)C)C(=O)NC1C(=O)N(C)CCc2ccccc21 (stereo not given)
inactive: Potency [1] | Potency [2] | Potency [3]

Nc1nc(F)nc2c1ncn2[C@@H]1O[C@H](CO)[C@@H](O)[C@@H]1O
inactive: Potency [1]
active: Potency [2] 10.5 µM and 16.8 µM and 14.6 µM | Potency [3] 13.2 µM and 14.6 µM | Potency [4] 0.469 µM | Potency [5] 0.372 µM | Potency [6] 0.418 µM | Potency [7] 0.469 µM | Potency [8] 0.372 µM | Potency [9] 0.526 µM | Potency [10] 0.0935 µM | Potency [11] 0.105 µM | Potency [12] 0.0743 µM

CCCCN(CCCC)CC(O)c1cc(Cl)cc2c1-c1ccc(Cl)cc1/C2=C/c1ccc(Cl)cc1 (stereo not given)
active: Potency [2] 20.9 µM | Potency [3] 18.8 µM
inactive: Potency [1]

CC#CC(=O)Nc1ccc2ncnc(Nc3cccc(Br)c3)c2c1
active: Potency [2] 1.46 µM | Potency [3] 1.46 µM and 580 nM
inactive: Potency [1]

CC1(C)CC(NC(=O)C(=O)Nc2ccc(Br)cc2)CC(C)(C)N1
inactive: Potency [1]
active: Potency [2] 3.26 µM | Potency [3] 2.59 µM

CC(C)Cc1ccc(C(C)C(=O)O)cc1 (stereo not given)
inactive: Potency [1] | Potency [2] | Potency [3] | Potency [4] | Potency [5] | Potency [6] | Potency [7] | Potency [8] | Potency [9] | activity (max response) [13] 8.32% and 2.38% | Potency [14]
active: Potency [11] 12.9 µM

Cn1c(N2CCCCS2(=O)=O)nc(C(=O)NCc2ccc(F)cc2)c(O)c1=O
inactive: Potency [1] | Potency [2] | Potency [3] | Potency [4] | Potency [5] | Potency [6] | Potency [7] | Potency [8] | Potency [9] | Potency [11] | Potency [12]

CN(C)CCc1c[nH]c2ccc(C[C@H]3COC(=O)N3)cc12
active: Potency [4] 16.6 µM | Potency [5] 20.9 µM | Potency [6] 13.2 µM | Potency [7] 7.43 µM | Potency [8] 10.5 µM | Potency [9] 10.5 µM | Potency [10] 9.35 µM | Potency [11] 4.69 µM | Potency [12] 9.35 µM
inactive: Potency [1] | Potency [2] | Potency [3] | activity (max response) [13] 12.9% | Potency [14]
